Assay [1] is described as follows: antimalarial activity against Dd2 strain (AID 2302;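 active = growth inhibition above 50% at the single 2 µM test dose, taken to imply half-maximal potency below 2 µM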;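 note: 0% = DMSO untreated growth and 100% = chloroquine plus artemisinin killed control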). The note with it: P. falciparum Dd2 in RBCs, LDH growth readout, 72 h; at 2 µM; stronger effect = higher value.
Assay [2] is described as follows: human hepatoma cell viability loss – ATP luminescence, cytotoxicity control for P. falciparum antimalarial project, primary screen (AID 2303;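 active = inhibition above 50%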;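 note: 0% = DMSO wells and 100% = digitonin-killed cells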). The note with it: HepG2 viability, 24-48 h, at 10 µM, stronger effect = higher value.
Assay [3] has as its target L-lactate dehydrogenase (Plasmodium falciparum (isolate CDC / Honduras)) (UniProt Q27743). Put plainly: PfLDH activity inhibition – cell lysate, 3D7 strain, counter-screen for P. falciparum growth inhibition project (AID 2304).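 Note: 0% = vehicle and 100% = reference inhibitor.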 The note with it: P. falciparum 3D7 crude extract, LDH APAD/NBT absorbance; at 2 µM; stronger effect = higher value.
Assay [4] can be described thus: inhibition of 3D7 malaria parasite growth – strain 3D7 (AID 2306).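 Note: 0% = DMSO wells and 100% = chloroquine plus artemisinin control wells.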 The note with it: P. falciparum 3D7 erythrocytic growth, LDH absorbance, 72 h; at 2 µM; stronger effect = higher value.
Assay [5] concerns the target Calcium-dependent protein kinase 1 (Plasmodium falciparum (isolate 3D7)) (UniProt P62344). The assay can be described thus: PfCDPK1 kinase inhibitors, biochemical, TCAMS library (AID 1159585; cut-off not given, nearly all actives have IC50 up to about 0.98 µM;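 note: inhibitors leave more ATP so luminescence rises with inhibition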). The note with it: recombinant PfCDPK1, Kinase-Glo ATP depletion luminescence. For orientation: Kinase-Glo measures the ATP left after a reaction by luminescence.
Assay [6] deals with Plasmodium falciparum protein kinase 6 (PK6, PF3D7_1337100) (UniProt Q8IDW1). The assay can be described thus: PfPK6 kinase inhibitors, biochemical, TCAMS library (AID 1159586). Particulars: recombinant PfPK6, Kinase-Glo ATP depletion luminescence.
The target of assay [7] is Protein kinase 7 (PK7), Plasmodium falciparum 3D7 (PF3D7_0213400) (UniProt Q7YTF7). The assay can be described thus: inhibition of Plasmodium PK7 catalytic activity – biochemical, TCAMS antimalarial set, Kinase-Glo luminescence (AID 1159587). The note with it: recombinant PfPK7, Kinase-Glo ATP depletion luminescence.
The target of assay [8] is Calcium-dependent protein kinase 4 (Plasmodium falciparum (isolate 3D7)) (UniProt Q8IBS5). The assay can be described thus: PfCDPK4 kinase inhibitors, biochemical, TCAMS library (AID 1159588; cut-off not given, nearly all actives have IC50 up to about 0.91 µM). Particulars: recombinant PfCDPK4, Kinase-Glo ATP depletion luminescence.

Unmarked numbers belong to inactive results. For part of these data: Results with a measured potency or affinity are listed apart. Calls of active or inactive are those of the source. Unless noted, the rule behind the calls is not given here.

Chain of L-lactate dehydrogenase (Plasmodium falciparum (isolate CDC / Honduras)) (Q27743 whole entry, looked up): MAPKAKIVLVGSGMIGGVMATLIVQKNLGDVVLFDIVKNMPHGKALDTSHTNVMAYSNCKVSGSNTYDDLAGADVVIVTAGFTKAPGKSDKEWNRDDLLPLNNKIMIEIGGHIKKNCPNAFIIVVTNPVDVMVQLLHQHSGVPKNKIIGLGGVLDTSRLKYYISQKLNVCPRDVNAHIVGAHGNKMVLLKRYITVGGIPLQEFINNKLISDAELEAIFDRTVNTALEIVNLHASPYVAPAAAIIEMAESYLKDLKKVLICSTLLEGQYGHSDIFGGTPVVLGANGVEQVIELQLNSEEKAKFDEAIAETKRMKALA
Chain of Protein kinase 7 (PK7), Plasmodium falciparum 3D7 (PF3D7_0213400) (Q7YTF7 1-343): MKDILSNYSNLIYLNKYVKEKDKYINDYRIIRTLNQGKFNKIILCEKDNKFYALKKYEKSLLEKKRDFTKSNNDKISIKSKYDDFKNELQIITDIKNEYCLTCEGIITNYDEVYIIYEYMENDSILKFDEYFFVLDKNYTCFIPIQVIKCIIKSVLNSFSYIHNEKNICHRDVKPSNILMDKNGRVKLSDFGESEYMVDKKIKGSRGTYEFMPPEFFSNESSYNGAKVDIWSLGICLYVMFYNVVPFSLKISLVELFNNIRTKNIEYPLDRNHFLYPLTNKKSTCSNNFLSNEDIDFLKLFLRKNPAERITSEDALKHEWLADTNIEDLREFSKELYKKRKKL
Chain of Plasmodium falciparum protein kinase 6 (PK6, PF3D7_1337100) (Q8IDW1 1-305): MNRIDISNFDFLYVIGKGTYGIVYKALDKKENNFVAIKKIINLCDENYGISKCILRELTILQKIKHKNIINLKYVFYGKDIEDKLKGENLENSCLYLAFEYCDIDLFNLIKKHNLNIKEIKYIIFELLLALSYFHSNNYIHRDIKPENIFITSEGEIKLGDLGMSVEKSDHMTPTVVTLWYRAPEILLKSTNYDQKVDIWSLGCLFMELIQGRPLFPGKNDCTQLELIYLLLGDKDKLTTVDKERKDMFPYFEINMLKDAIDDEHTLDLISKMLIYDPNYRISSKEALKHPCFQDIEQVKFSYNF
Chain of Calcium-dependent protein kinase 4 (Plasmodium falciparum (isolate 3D7)) (Q8IBS5 whole entry, looked up): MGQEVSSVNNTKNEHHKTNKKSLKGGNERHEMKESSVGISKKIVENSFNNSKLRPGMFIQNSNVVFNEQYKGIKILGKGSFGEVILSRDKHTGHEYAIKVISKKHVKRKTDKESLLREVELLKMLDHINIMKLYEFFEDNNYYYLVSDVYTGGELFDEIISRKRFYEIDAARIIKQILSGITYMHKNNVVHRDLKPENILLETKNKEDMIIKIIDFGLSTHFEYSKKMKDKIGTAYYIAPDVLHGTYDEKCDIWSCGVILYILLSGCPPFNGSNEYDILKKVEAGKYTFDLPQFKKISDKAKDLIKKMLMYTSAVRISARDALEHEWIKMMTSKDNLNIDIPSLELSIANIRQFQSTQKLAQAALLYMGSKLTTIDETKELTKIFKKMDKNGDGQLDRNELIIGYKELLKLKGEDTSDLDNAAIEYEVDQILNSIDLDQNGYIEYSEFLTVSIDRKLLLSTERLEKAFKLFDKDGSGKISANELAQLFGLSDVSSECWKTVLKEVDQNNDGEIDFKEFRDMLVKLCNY
Chain of Calcium-dependent protein kinase 1 (Plasmodium falciparum (isolate 3D7)) (P62344 whole entry, looked up): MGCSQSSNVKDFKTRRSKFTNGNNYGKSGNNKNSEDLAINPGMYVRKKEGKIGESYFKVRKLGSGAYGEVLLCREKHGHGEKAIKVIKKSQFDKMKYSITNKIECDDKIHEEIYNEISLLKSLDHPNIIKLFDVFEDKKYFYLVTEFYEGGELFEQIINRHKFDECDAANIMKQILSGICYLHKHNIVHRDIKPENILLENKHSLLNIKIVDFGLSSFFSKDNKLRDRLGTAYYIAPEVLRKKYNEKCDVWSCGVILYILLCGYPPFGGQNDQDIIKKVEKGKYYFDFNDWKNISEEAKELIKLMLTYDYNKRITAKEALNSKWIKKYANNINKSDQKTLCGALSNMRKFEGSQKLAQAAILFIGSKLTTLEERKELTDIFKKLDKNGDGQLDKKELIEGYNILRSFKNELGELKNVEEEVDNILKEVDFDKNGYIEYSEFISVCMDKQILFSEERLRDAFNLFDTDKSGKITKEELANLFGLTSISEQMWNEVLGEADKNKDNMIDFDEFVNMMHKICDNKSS

For `O=C(NCCCCN1CCC(O)(c2ccc(Cl)cc2)CC1)c1ccc(Br)cc1`, the results for the growth inhibition in assay [1] and in assay [4] were 48% and 82% (active), respectively. The inhibition – broadly, the change of the read-out against control, counted positive when it falls – in assay [2] is 41%; in assay [3] it was 4%. Besides, the result in assay [5], in assay [6], in assay [7] and in assay [8] was inactive.

As to `CC(C)N1CCC(N(Cc2ccc(-c3ccc(C(F)(F)F)cc3)cc2)C(=O)Cn2c(SCc3cccc(F)c3F)cc(=O)c3ccccc32)CC1`, the growth inhibition in assay [1] was 77% (active); in assay [4] it was 100% (active). For the same molecule, the inhibition in assay [2] is 52% (active); in assay [3], 1%. Also, the result in assay [5], in assay [6], in assay [7] and in assay [8] was inactive.

Regarding `COc1ccc2c(NN=Cc3ccc(Cl)cc3)ccnc2c1`, the growth inhibition in assay [1] is 100% (active); in assay [4] it was 101% (active). The inhibition in assay [2] is 8%; in assay [3], 5%. The result in assay [5], in assay [6], in assay [7] and in assay [8] was inactive.

Regarding `CCn1c(CN2CCN(Cc3ccccc3)CC2)nc2cc(NC(=O)c3cccs3)ccc21`, the figures for the growth inhibition in assay [1] and in assay [4] were 95% (active) and 97% (active), respectively. Also, the inhibition is 0% in assay [2] and 2% in assay [3]. For the same molecule, the result in assay [5], in assay [6], in assay [7] and in assay [8] was inactive.

`Cc1cccc(C(=O)NCCCN2CCC(NC(=O)/C=C/c3ccc(Cl)c(Cl)c3)CC2)c1`: the growth inhibition in assay [1] was 23%; in assay [4], 98% (active). Also, the figures for the inhibition in assay [2] and in assay [3] were 39% and 1%, respectively. Moreover, the result in assay [5], in assay [6], in assay [7] and in assay [8] was inactive.

As for `O=C(Nc1ccc(Cl)cc1)Nc1nc2ccc([N+](=O)[O-])cc2[nH]1`, the growth inhibition in assay [1] is 6%; in assay [4] it was 101% (active). Further, the inhibition in assay [2] is -2%; in assay [3], 3%. Further, the result in assay [5], in assay [6], in assay [7] and in assay [8] was inactive.

As for `O=C(NC1CCN(Cc2ccccc2)CC1)c1ccc(CNC2CCN(Cc3ccccc3)CC2)cc1`, the results for the growth inhibition in assay [1] and in assay [4] were 58% (active) and 99% (active), respectively. For the same molecule, the inhibition in assay [2] was 14%; in assay [3], 3%. In addition, the result in assay [5], in assay [6], in assay [7] and in assay [8] was inactive.

As to `CN(C(=O)c1ccc(Br)cc1)c1ccccc1[N+](=O)[O-]`, the growth inhibition is 0% in assay [1] and 96% (active) in assay [4]. The inhibition in assay [2] was 3%; in assay [3] it was 2%. The result in assay [5], in assay [6], in assay [7] and in assay [8] was inactive.

Turning to `Cc1ccc2c(NN=Cc3ccc(N(C)C)cc3)cc(C)nc2c1`, the results for the growth inhibition in assay [1] and in assay [4] were 46% and 99% (active), respectively. Also, the figures for the inhibition in assay [2] and in assay [3] were -9% and 8%, respectively. Also, the outcome in assay [5], in assay [6], in assay [7] and in assay [8] was inactive.

For `CCCC(=O)NC(c1cccs1)c1cc(Cl)c2cccnc2c1O` (centres undefined), the growth inhibition in assay [1] is 61% (active); in assay [4], 87% (active). Besides, the inhibition was 51% (active) in assay [2] and -4% in assay [3]. The result in assay [5], in assay [6], in assay [7] and in assay [8] was inactive.

`O=S(=O)(Nc1cccc(CCN2CCC(N3CCCCC3)CC2)c1)c1ccc2c(c1)OCCO2`: the growth inhibition is 5% in assay [1] and 91% (active) in assay [4]. In addition, the inhibition in assay [2] was 8%; in assay [3] it was -1%. Besides, the result in assay [5], in assay [6], in assay [7] and in assay [8] was inactive.

For the molecule `O=C(COc1ccc(Cl)c(Cl)c1)NCCCCCN1CCCN(C(=O)Nc2ccc(Cl)c(Cl)c2)CC1`, the growth inhibition in assay [1] is 7%; in assay [4], 93% (active). The figures for the inhibition in assay [2] and in assay [3] were 29% and 3%, respectively. Also, the outcome in assay [5], in assay [6], in assay [7] and in assay [8] was inactive.

With `O=C(NC1CCC(N2CCC(Cc3ccc(F)cc3)CC2)CC1)c1cc2ccccc2[nH]1` (centres undefined), the growth inhibition is 39% in assay [1] and 98% (active) in assay [4]. For the same molecule, the inhibition is 60% (active) in assay [2] and -2% in assay [3]. Moreover, the outcome in assay [5], in assay [6], in assay [7] and in assay [8] was inactive.

For `COc1ccc(-c2onc(C(F)(F)F)c2-c2ccc(Br)cc2)c(O)c1`, the growth inhibition in assay [1] was 77% (active); in assay [4] it was 99% (active). Moreover, the results for the inhibition in assay [2] and in assay [3] were 7% and 4%, respectively. Besides, the result in assay [5], in assay [6], in assay [7] and in assay [8] was inactive.

With `CN1CCCN(Cc2ccc(-c3cccc(NC(=O)c4ccc(Cl)cc4)c3)cc2)CC1`, the growth inhibition is 50% (active) in assay [1] and 98% (active) in assay [4]. Also, the values for the inhibition in assay [2] and in assay [3] were 34% and -4%, respectively. Besides, the outcome in assay [5], in assay [6], in assay [7] and in assay [8] was inactive.

Take `Cc1cc(OCCCN2CCC(NS(=O)(=O)c3cccc(Br)c3)C2)c2ccccc2n1` (centres undefined): the growth inhibition in assay [1] is 40%; in assay [4], 86% (active). Further, the inhibition was 13% in assay [2] and 3% in assay [3]. Besides, the outcome in assay [5], in assay [6], in assay [7] and in assay [8] was inactive.

Regarding `Cc1cc(N[C@@H](CC(C)C)C(=O)NCCOc2ccccc2)nc(NCCOc2ccccc2)n1`, the growth inhibition in assay [1] is 6%; in assay [4], 89% (active). The inhibition in assay [2] is -4%; in assay [3] it was -2%. In addition, the outcome in assay [5], in assay [6], in assay [7] and in assay [8] was inactive.

In the case of `Cc1ccc(NC(=O)Nc2ccc(Cl)cc2)cc1-c1cccc(C(=O)Nc2ccc(F)cc2)c1`, the growth inhibition in assay [1] is 52% (active); in assay [4] it was 96% (active). Moreover, the inhibition in assay [2] is 8%; in assay [3] it was 5%. For the same molecule, the outcome in assay [5], in assay [6], in assay [7] and in assay [8] was inactive.

Source of the values: PubChem BioAssay.
